# Experimental data published in PubChem BioAssay (NCATS).
# Records with an inconclusive call do not appear. Unmarked numbers belong to inactive results. Active and inactive are the calls of the source. Calls come from the whole dose curve; as a rule, active = well fitted inhibition curve with a large enough effect; inconclusive = small, poorly fitted or top-dose-only effect; inactive = flat fitted curve, though single readings scatter.
# Tested on: TAB113
# Assay: qHTS profiling for inhibitors of Plasmodium falciparum proliferation (AID 504749); note: nearly all actives have a fitted effect of over 60% in size;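 for activity, negative = inhibition: 0% = DMSO vehicle and full inhibition = artemisinin control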
# Settings: P. falciparum in erythrocytes, SYBR Green DNA, 72 h; series mostly up to 28.7 µM; activity, negative = inhibition: at the top concentration
# Outline: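 Quantitative HTS: compounds pinned into medium, infected erythrocytes added (0.3% parasitemia, 2.5% hematocrit), 72 h culture at 37 C under 5% CO2. Saponin/Triton lysis with SYBR Green I, overnight RT, then fluorescence read.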
# Potency is the fitted concentration of half-maximal effect.
Compound,"activity, negative = inhibition",Potency
CN(C)CCN(Cc1ccccc1)c1ccccn1,-19.7%,–
CCCCN(CCCC)CC(O)c1cc(Cl)cc2c1-c1ccc(Cl)cc1/C2=C/c1ccc(Cl)cc1 (configuration not stated),–,0.0056 µM (active)
CC(=O)c1ccc2c(c1)N(CCCN(C)C)c1ccccc1S2,-7.99% [at 12.8 µM],–
CSc1ccc2c(c1)N(CCC1CCCCN1C)c1ccccc1S2 (configuration not stated),–,10 µM (active)
O=C(O)CN1C(=O)c2cccc3cccc(c23)C1=O,-1.57%,–
CC(C)(C)C(=O)C(Oc1ccc(Cl)cc1)n1ccnc1 (configuration not stated),–,10 µM (active)
CN1CCCCC1CCN1c2ccccc2Sc2ccc(S(C)=O)cc21 (configuration not stated),-28%,–
NC1CCN(c2cccc(Cl)n2)CC1,-6.27%,–
Cc1c(O)cccc1C(=O)N[C@@H](CSc1ccccc1)[C@H](O)CN1C[C@H]2CCCC[C@H]2C[C@H]1C(=O)NC(C)(C)C,–,12.6 µM (active)
CNCCCC1c2ccccc2C=Cc2ccccc21,-29% [at 12.8 µM],–
CC(CN1c2ccccc2Sc2ccccc21)N(C)C (configuration not stated),4.93%,–
CCCn1cnc2c1c(=O)n(CCCCC(C)=O)c(=O)n2C,1.29%,–
OCc1cc(C(O)CNCCCCCCOCCCCc2ccccc2)ccc1O (configuration not stated),-22.9%,–
CN1CCC[C@@H]1Cc1c[nH]c2ccc(CCS(=O)(=O)c3ccccc3)cc12,-22.1%,–
NCCNCCNCCN,-4.55%,–
Nc1ncnc2c1ncn2[C@@H]1O[C@H](CO)[C@@H](O)[C@H]1O,4.64%,–
COc1ccc2[nH]c(S(=O)Cc3ncc(C)c(OC)c3C)nc2n1 (configuration not stated),–,8.91 µM (active)
